{"source": "PubChem BioAssay AID687043", "about": "(Milwaukee Institute for Drug Discovery, 2013)", "note": "Screen size: about 16,000 compounds; about 250 (1.6%) were called active.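 How the source made its calls: active means inhibition above the average over every tested compound plus 3 SD (cut at about 40% in these data); inactive means the rest.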 The entries come from a sample that favours actives as a whole."}
{"tested_on": "Hepatitis C virus NS3 helicase", "assay": "compounds blocking NS3h DNA binding – biochemical, fluorescence polarization, ChemBridge library, primary screen (AID 687043)", "conditions": "NS3h Cy5-dT15 DNA binding, at 100 µM, stronger effect = higher value"}
{"smiles": "COc1ccc(C2C=C(Nc3ccccc3)C(=O)N2c2ccccc2)c(OC)c1", "note": "(configuration not stated)", "inhibition": "-9.5% (inactive)"}
{"smiles": "O=C1N=C(N2CCCC2)S/C1=C\\c1cccc(Br)c1", "inhibition": "9.8% (inactive)"}
{"smiles": "O=C(Nc1ccncc1)c1cc2ccccc2o1", "inhibition": "11.4% (inactive)"}
{"smiles": "O=C(NC1C2CC3CC(C2)CC1C3)c1cccc(I)c1", "note": "(configuration not stated)", "inhibition": "15.2% (inactive)"}
{"smiles": "Cc1ccc(S(=O)(=O)Nc2cc(-c3ccc(F)cc3)[nH]n2)cc1", "inhibition": "-6.5% (inactive)"}
{"smiles": "Cc1cc(I)ccc1NC(=O)COc1ccc(Br)cc1", "inhibition": "8% (inactive)"}
{"smiles": "COc1ccccc1N1CCN(/N=C(/C)c2ccncc2)CC1", "inhibition": "-3.7% (inactive)"}
{"smiles": "CCc1c(C)nc2cc(-c3cccs3)[nH]n2c1=O", "inhibition": "-7.2% (inactive)"}
{"smiles": "C=CCOc1ccccc1C=C1C(=O)NC(=O)NC1=O", "inhibition": "34.9% (inactive)"}
{"smiles": "COc1ccc(C(=O)Nc2ccc(Br)cc2C)c(OC)c1", "inhibition": "24.4% (inactive)"}
{"smiles": "O=C(CN(c1cccc(Br)c1)S(=O)(=O)c1ccccc1)N1CCOCC1", "inhibition": "3.1% (inactive)"}
{"smiles": "N/C(=N/OC(=O)c1ccccc1F)c1ccc(Br)cc1", "inhibition": "-3.4% (inactive)"}
{"smiles": "CS(=O)(=O)N1CCN(C(=O)Cc2ccccc2)CC1", "inhibition": "7.7% (inactive)"}
{"smiles": "CCOC(=O)c1c(C)nc2n(/N=C\\c3ccc([N+](=O)[O-])cc3)c3ccccc3n12", "inhibition": "6.3% (inactive)"}
{"smiles": "CCOC(=O)c1c(-c2ccc(C)cc2C)csc1NC(=S)NC(=O)c1ccccc1", "inhibition": "3.9% (inactive)"}
{"smiles": "Cc1ccc(NC2=CC(=O)C=CC2=O)c(C)c1", "inhibition": "-2.9% (inactive)"}
{"smiles": "CCOC(=O)C1=C(C)N=c2s/c(=C/c3c[nH]c4ccccc34)c(=O)n2C1c1ccc(F)cc1", "note": "(configuration not stated)", "inhibition": "-6.3% (inactive)"}
{"smiles": "CCOC(=O)c1ccc(NC(=O)CN(c2cccc([N+](=O)[O-])c2)S(=O)(=O)c2ccccc2)cc1", "inhibition": "24.9% (inactive)"}
{"smiles": "C=CCN1C(=O)/C(=C\\c2cc(Cl)c(O)c(Cl)c2)SC1=S", "inhibition": "21.3% (inactive)"}
{"smiles": "Cc1cc(/C=C(/C#N)C(=O)Nc2ccc(F)cc2)c(C)n1-c1ccc(Cl)cc1", "inhibition": "-2.8% (inactive)"}
{"smiles": "COc1ccc(C2CC(=O)C3=C(C2)Nc2ccccc2NC3c2ccc(SC)cc2)cc1", "note": "(configuration not stated)", "inhibition": "11% (inactive)"}
{"smiles": "O=C1CS/C(=N/N=C\\c2ccc([N+](=O)[O-])cc2)N1c1ccc(O)cc1", "inhibition": "9.1% (inactive)"}
{"smiles": "Cc1cccc(N2C(=O)S/C(=C/c3ccc(N(C)C)cc3)C2=O)c1", "inhibition": "15.9% (inactive)"}
{"smiles": "CCCCCCN1C(=O)C(=O)C(=C(O)c2ccccc2)C1c1ccccc1OC", "note": "(configuration not stated)", "inhibition": "1.4% (inactive)"}
{"smiles": "COc1ccc(-c2nc3sc(-c4ccc(OC)cc4)nc3s2)cc1", "inhibition": "6% (inactive)"}
{"smiles": "CC(=O)C1=C(C)NC(C)=C(C(C)=O)C1c1cn(-c2ccccc2)nc1-c1cccs1", "inhibition": "15.6% (inactive)"}
{"smiles": "O=C(COc1ccc(Br)cc1)Nc1cccc2nsnc12", "inhibition": "6% (inactive)"}
{"smiles": "Cc1ccc(C(=O)Nc2ccc(Cl)cc2)cc1[N+](=O)[O-]", "inhibition": "-9.5% (inactive)"}
{"smiles": "Cc1ccc2[nH]c(C)c(CN3CCOCC3)c(=O)c2c1", "inhibition": "-1.6% (inactive)"}
{"smiles": "Cc1ccc(NC(=O)c2ccc3c(c2)OCCO3)c([N+](=O)[O-])c1", "inhibition": "20.8% (inactive)"}
{"smiles": "O=c1cccc(-c2ccc(Br)cc2)o1", "inhibition": "0.7% (inactive)"}
{"smiles": "O=C(/C=C/c1ccc(Cl)cc1)Nc1ccc(-c2nc3ccccc3o2)c(O)c1", "inhibition": "9.9% (inactive)"}
{"smiles": "Cn1c(=O)n(CCOc2ccc(Br)cc2)c2ccccc21", "inhibition": "13.9% (inactive)"}
{"smiles": "Cc1cc(=O)oc2ccc(OCC(=O)O)cc12", "inhibition": "-3.9% (inactive)"}
{"smiles": "O=C(Nc1ccc(Oc2ccccc2)cc1)c1ccco1", "inhibition": "12% (inactive)"}
{"smiles": "CCOC(=O)c1c(CN(CCO)CCO)n(C)c2c1cc(OC(C)=O)c1c2c(-c2ccccc2)nn1-c1ccccc1", "inhibition": "-6.5% (inactive)"}
{"smiles": "C=C(C)COc1ccc2oc(C)c(C(=O)OC)c2c1", "inhibition": "12.1% (inactive)"}
{"smiles": "Cc1ccc(C(=O)C[n+]2cc(-c3ccccc3)n3c2CCCCC3)cc1", "inhibition": "54.5% (active)"}
{"smiles": "Cc1ccc([N+](=O)[O-])cc1NC(=O)C1CC1(c1ccccc1)c1ccccc1", "note": "(configuration not stated)", "inhibition": "1.8% (inactive)"}
{"smiles": "CCOc1ccccc1NC(=O)c1ccc(CN2CCOCC2)cc1", "inhibition": "6.1% (inactive)"}
{"smiles": "COc1ccc(S(=O)(=O)NCCC(C)C)cc1", "inhibition": "4.2% (inactive)"}
{"smiles": "Cc1cc(C)cc(N2C(=O)NC(=O)/C(=C\\c3ccc(F)cc3)C2=O)c1", "inhibition": "21.8% (inactive)"}
{"smiles": "COc1cc(/C=C2/C(=O)NC(=O)N(c3ccc(C)cc3)C2=O)ccc1OCCOc1ccc([N+](=O)[O-])cc1", "inhibition": "20.3% (inactive)"}
{"smiles": "CCN(CC)c1ccc(NC(=O)/C(=C\\c2ccccc2)NC(C)=O)cc1", "inhibition": "56.6% (active)"}
{"smiles": "Cc1ccc(N2NC(=O)/C(=C/c3ccc4c(c3)OCO4)C2=O)cc1Cl", "inhibition": "5.8% (inactive)"}
{"smiles": "O=C(NC(c1ccccc1)c1ccccc1)c1ccc([N+](=O)[O-])cc1Cl", "inhibition": "14.7% (inactive)"}
{"smiles": "CCOc1ccc(NC(=O)C2=C(C)NC(=S)NC2c2c(OC)ccc3ccccc23)cc1", "note": "(configuration not stated)", "inhibition": "6.9% (inactive)"}
{"smiles": "CCOC(=O)C1=C(C)N=c2s/c(=C\\c3ccc(C)o3)c(=O)n2C1c1cccc(OC)c1", "note": "(configuration not stated)", "inhibition": "20.2% (inactive)"}
{"smiles": "O=C(O)COc1ccc2c(=O)c(Oc3ccccc3Br)coc2c1", "inhibition": "4.5% (inactive)"}
{"smiles": "CCOc1cc(/C=C2\\C=C(c3ccc(C)cc3)OC2=O)ccc1OC(C)=O", "inhibition": "-4.9% (inactive)"}
{"smiles": "CC(C)n1c(O)c(C2=c3ccccc3=NC2=O)sc1=S", "inhibition": "6.8% (inactive)"}
{"smiles": "FC(F)(F)c1cc(/C=C/c2ccccc2)n[nH]1", "inhibition": "10.2% (inactive)"}
{"smiles": "O=C(Nc1ccc(Cl)c(Cl)c1)Nc1nnc(-c2ccc(F)cc2)s1", "inhibition": "21.5% (inactive)"}
{"smiles": "Cc1cccc(OCCOc2ccc(Cl)cc2/C=C2/SC(=S)N(C)C2=O)c1", "inhibition": "23.2% (inactive)"}
{"smiles": "COC(=O)c1cc(NC(=O)c2ccc(OC)cc2)cc(C(=O)OC)c1", "inhibition": "1.9% (inactive)"}
{"smiles": "Cc1nnc(Nc2ccc3c(c2)nc(C)n3Cc2ccccc2)c2ccccc12", "inhibition": "2.2% (inactive)"}
{"smiles": "COc1cc(/C=C2/SC(=S)N(C)C2=O)ccc1OC(=O)c1cccs1", "inhibition": "2.6% (inactive)"}
{"smiles": "CC(C)(C)N1C(=O)NC(=O)C(=Cc2cccs2)C1=O", "inhibition": "75.4% (active)"}
{"smiles": "CC(=O)Oc1ccccc1-c1nc2s/c(=C/c3ccco3)c(=O)n2n1", "inhibition": "6.7% (inactive)"}
{"smiles": "COc1cccc(C2C(C(=O)Nc3ccccc3)=C(C)N=c3s/c(=C\\c4ccncc4)c(=O)n32)c1", "note": "(configuration not stated)", "inhibition": "2.2% (inactive)"}
{"smiles": "COc1ccc(C(=O)Oc2ccc3oc(=O)cc(C)c3c2)cc1OC", "inhibition": "48.9% (active)"}
{"smiles": "O=C(COc1ccc(Br)cc1)Nc1cccc(C(F)(F)F)c1", "inhibition": "3.2% (inactive)"}
{"smiles": "COc1cc(C=C2C(=O)NC(=O)NC2=O)ccc1OCCOc1ccc([N+](=O)[O-])cc1", "inhibition": "52.6% (active)"}
{"smiles": "COc1ccc(N2C(=O)C3C4C=CC(C4=C(C)C)C3C2=O)c([N+](=O)[O-])c1", "note": "(configuration not stated)", "inhibition": "15.2% (inactive)"}
{"smiles": "Cc1ccc2c(C)[n+](C)ccn12", "inhibition": "15.6% (inactive)"}
{"smiles": "O=c1[nH][nH]c(=O)c2cc(N3CCCC3)ccc12", "inhibition": "4.3% (inactive)"}
{"smiles": "COc1ccc(CC(=O)Nc2cc(NC(=O)Cc3ccc(OC)cc3)cc(C(=O)NC(C)(C)C)c2)cc1", "inhibition": "8.2% (inactive)"}
{"smiles": "O=c1c(Cl)c(Cl)cnn1Cc1c(Cl)ccc(Cl)c1Cl", "inhibition": "5% (inactive)"}
{"smiles": "CCOC(=O)c1cc2n(n1)C(C(F)(F)F)CC(c1ccco1)N2", "note": "(configuration not stated)", "inhibition": "1.4% (inactive)"}
{"smiles": "Cc1nc2c([N+](=O)[O-])cc(Br)cc2c(=O)[nH]1", "inhibition": "-12.6% (inactive)"}
{"smiles": "COc1ccc(N2C(=O)C=CC2=O)c([N+](=O)[O-])c1", "inhibition": "97.8% (active)"}
{"smiles": "OCCNC1CCCc2c1[nH]c1ccc(-c3ccccc3)cc21", "note": "(configuration not stated)", "inhibition": "2.8% (inactive)"}
{"smiles": "CC(C)(C)C(=O)COc1ccc2c(-c3ccccc3)cc(=O)oc2c1", "inhibition": "14.2% (inactive)"}
{"smiles": "COc1ccc(CCNC(=O)C(=O)Nc2ccccc2C)cc1OC", "inhibition": "15.5% (inactive)"}
{"smiles": "O=C(Nc1ccc(Cl)cc1)/C(=C\\c1cccc([N+](=O)[O-])c1)NC(=O)c1cccs1", "inhibition": "0.7% (inactive)"}
{"smiles": "COc1ccccc1N1CCN(C(=O)c2cnn3c2NC(c2ccc(Br)cc2)CC3C(F)(F)F)CC1", "note": "(configuration not stated)", "inhibition": "7.2% (inactive)"}
{"smiles": "O=C1c2ccc(C(c3ccc4c(c3)C(=O)N(c3ccccc3)C4=O)(C(F)(F)F)C(F)(F)F)cc2C(=O)N1c1ccccc1", "inhibition": "8.7% (inactive)"}
{"smiles": "CC(C)(C)C(=O)Nc1ccc(C(=O)Nc2ccc(O)cc2C(=O)O)cc1", "inhibition": "-2.6% (inactive)"}
{"smiles": "COC(=O)C1=C(C)NC2=C(C(=O)c3ccccc32)C1c1ccc(OCc2ccc(F)cc2)c(OC)c1", "note": "(configuration not stated)", "inhibition": "-0.7% (inactive)"}
{"smiles": "Cc1ccc(CCC(=O)Nc2ncc(Cc3ccc(F)cc3)s2)o1", "inhibition": "-10.4% (inactive)"}
{"smiles": "COC(=O)c1ccccc1NC(=O)c1ccc(Cl)cc1", "inhibition": "-2.8% (inactive)"}
{"smiles": "O=C1NN(c2ccccc2)C(=O)/C1=C/c1c(Cl)cccc1Cl", "inhibition": "8.3% (inactive)"}
{"smiles": "CCCC(=O)Nc1cccc(NC(=O)c2ccc(-c3ccc(Cl)cc3Cl)o2)c1", "inhibition": "8.9% (inactive)"}
{"smiles": "N#Cc1c(SCC(=O)c2ccc(Cl)cc2)nc2c(c1-c1ccco1)CCCC2", "inhibition": "-2.3% (inactive)"}
{"smiles": "COc1ccccc1NC(=O)C(=O)NCc1ccccc1", "inhibition": "-0.6% (inactive)"}
{"smiles": "Cc1ccc(N2C(=O)NC(=O)/C(=C\\c3ccc(I)cc3)C2=O)cc1", "inhibition": "12.1% (inactive)"}
{"smiles": "Cc1oc2cc(Br)c(O)cc2c1C(=O)OC(C)C", "inhibition": "9.4% (inactive)"}
{"smiles": "CCOC(=O)c1ccc(-c2ccc(/C=C(/C#N)C(=O)Nc3ccc4ccccc4c3)o2)cc1", "inhibition": "-1.8% (inactive)"}
{"smiles": "CCN1C(=O)/C(=C\\c2cn(CCOc3ccccc3)c3ccccc23)SC1=S", "inhibition": "11.7% (inactive)"}
{"smiles": "O=C(CC(Nc1ccc2ncccc2c1)c1ccc(F)cc1)c1ccccc1", "note": "(configuration not stated)", "inhibition": "3.6% (inactive)"}
{"smiles": "CSc1ccc(C(C2=C(O)CC(C)(C)CC2=O)C2C(=O)CC(C)(C)CC2=O)cc1", "note": "(configuration not stated)", "inhibition": "5.7% (inactive)"}
{"smiles": "CCOC(=O)C1=C(C)N=c2s/c(=C\\c3ccc(F)cc3)c(=O)n2C1c1cccc(OC)c1", "note": "(configuration not stated)", "inhibition": "10% (inactive)"}
